PubChem BioAssay (NCI)
Compounds without any hit were thinned out: in the full panel of roughly 83,000, 20% have a hit.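 Growth was measured after 48 h exposure to one concentration of compound in 96-well plates. Values under 10 count as active.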 The source made the active and inactive calls.

Assays:
Assay in all cases: NCI-60 one-dose screen, 48 h (100 = growth as untreated, 0 = no growth, -100 = all killed)
Conditions in all cases: 10 µM unless noted
[1] = test system: HCT-15 colon
[2] = test system: HT29 colon
[3] = test system: SNB-75 CNS
[4] = test system: SNB-19 CNS
[5] = test system: U251 CNS
[6] = test system: PC-3 prostate
[7] = test system: SK-MEL-5 melanoma
[8] = test system: UACC-62 melanoma
[9] = test system: SK-MEL-28 melanoma
[10] = test system: LOX IMVI melanoma

Measured: growth

CC(C)(C)C(=O)OCOP(=O)(NCc1ccccc1)C1CCCN(O)C1=O (configuration not stated)
inactive: [1] 22.5% | [2] 21.5% | [3] 70.6% | [4] 37.9% | [5] 13.8% | [6] 67.7% | [7] 31.2% | [8] 19.5% | [9] 17%

O=C1CC2(CC3(Cl)C(Cl)=C(Cl)C2(Cl)C3(Cl)Cl)C(=O)O1 (configuration not stated)
inactive: [1] 113% | [2] 113% | [3] 89.4% | [4] 106% | [5] 107% | [6] 93.6% | [7] 102% | [8] 112% | [9] 112%

Cc1cc(C)c(CBr)c(C)c1
inactive: [1] 108% | [2] 100% | [3] 106% | [4] 110% | [5] 95.3% | [6] 94% | [7] 97.7% | [8] 102% | [9] 106%

CC[C@H](C)[C@H](NC(=O)C12CC(NC(C)=O)(C1)C2)C(=O)N(C)[C@H](C[C@@H](OC(C)=O)c1nc(C(=O)N[C@@H](Cc2ccccc2)C[C@H](C)C(=O)OC)cs1)C(C)C
active: [2] 5.65% | [7] -6.58%
inactive: [1] 29.3% | [3] 44.8% | [4] 50.9% | [5] 11.6% | [6] 15.4% | [10] 16.5% | [9] 61%

CC12CC(=O)C3(SC#N)C(CCC4=CC(=O)CCC43C)C1CCC2=O (configuration not stated)
inactive: [1] 34.5% | [2] 64.2% | [3] 93.6% | [4] 96% | [5] 101% | [6] 104% | [7] 101% | [8] 89.3% | [9] 94.7%

CCCCCCCCCCCCCCCCCC1OC[C@@H](COC(=O)O[C@@H](C(=O)O[C@H]2C[C@@]3(O)[C@@H](OC(=O)c4ccccc4)[C@@H]4[C@]5(OC(C)=O)CO[C@@H]5C[C@H](O)[C@@]4(C)C(=O)[C@H](OC(C)=O)C(=C2C)C3(C)C)[C@@H](NC(=O)c2ccccc2)c2ccccc2)O1 (some centres not stated)
inactive: [1] 100% | [2] 18.2% | [3] 50.2% | [4] 62.1% | [5] 58% | [6] 46.6% | [7] 75.7% | [8] 58.7% | [9] 59%

CNC(=O)Oc1cccc(C(F)(F)F)c1
inactive: [1] 117% | [2] 108% | [3] 113% | [4] 103% | [5] 114% | [6] 104% | [7] 105% | [8] 97.7% | [9] 105%

Nc1c(F)cc(-c2nc3cc(F)ccc3[se]2)cc1Br
inactive: [1] 18.5% | [3] 73.4% | [4] 94.5% | [5] 87.5% | [6] 66.4% | [7] 50% | [8] 47.5% | [9] 106%
active: [2] 5.05%

CC[C@H](C)[C@H](NC(=O)c1cccn1C)C(=O)N(C)[C@H](C[C@@H](OC(C)=O)c1nc(C(=O)N[C@@H](Cc2ccccc2)C[C@H](C)C(=O)OC)cs1)C(C)C
inactive: [1] 12% | [3] 33.4% | [4] 35.4% | [5] 12.3% | [6] 21.2% | [8] 40.4% | [9] 68.8%
active: [2] -18.1% | [7] -29.1%

COc1cc2c(cc1OCCCn1c(-c3ccccn3)nc3ccccc31)N=C[C@@H]1CCCN1C2=O
active: [1] -22.7% | [2] -26.7% | [5] -44% | [7] -69.7% | [8] -75.9% | [9] 5.44%
inactive: [3] 23.3% | [4] 27.2% | [6] 12.8%

CC(=O)O[C@H]1C(=O)[C@@]2(C)[C@H]([C@H](OC(=O)c3ccccc3)[C@]3(O)C[C@H](OC(=O)[C@H](OC(=O)OCC4COC(C)(C)O4)[C@@H](NC(=O)c4ccccc4)c4ccccc4)C(C)=C1C3(C)C)[C@]1(OC(C)=O)CO[C@@H]1C[C@@H]2O (some centres not stated)
active: [2] 9.74%
inactive: [1] 29.2% | [3] 41.9% | [4] 36.6% | [5] 34.4% | [6] 38.7% | [7] 44.1% | [8] 34.4% | [9] 43.8%

CN(C)CC(C(=O)Cc1ccccc1)c1ccccc1 (configuration not stated)
inactive: [1] 37.2% | [2] 30% | [3] 73.4% | [4] 100% | [5] 110% | [6] 73.2% | [7] 97.2% | [8] 112% | [9] 96.5%

CC(C)CCC(=O)O[C@H]1CC[C@H]2[C@@H]3CCC4=CC(=O)CC[C@]4(C)[C@H]3CC[C@]12C
inactive: [1] 97.4% | [2] 106% | [3] 82.6% | [4] 105% | [5] 99.2% | [6] 92.8% | [7] 96.5% | [10] 97.9% | [9] 99.8%

O=C1NC(=O)C(=Cc2cn(C(=O)c3ccccc3)c3ccccc23)C(=O)N1
inactive: [1] 101% | [2] 97% | [3] 73.1% | [4] 97.6% | [5] 102% | [6] 79.4% | [7] 92.3% | [8] 85.9% | [9] 111%

CC[C@H](C)[C@H](NC(=O)C12C3C4C1C1C2C3C41NC(C)=O)C(=O)N(C)[C@H](C[C@@H](OC(C)=O)c1nc(C(=O)N[C@@H](Cc2ccccc2)C[C@H](C)C(=O)OC)cs1)C(C)C (some centres not stated)
inactive: [1] 24.8% | [3] 38.6% | [4] 56.1% | [6] 11.3% | [10] 14.9% | [9] 59.6%
active: [2] 4.53% | [5] 9.8% | [7] -13.4%

COC(=O)[C@H](Cc1ccccc1)NC(=O)c1csc([C@@H](C[C@H](C(C)C)N(C)C(=O)[C@@H](NC(=O)[C@H]2CCCCN2C)C2CC2)OC(C)=O)n1
inactive: [1] 13.1% | [3] 34.3% | [4] 69.6% | [6] 11.3% | [8] 36.3% | [9] 44.7%
active: [2] 5.33% | [5] -5.23% | [7] -1.17%

COc1ccc2c(c1)c(-c1nc(-c3cn(C)c4ncccc34)cs1)cn2CCCCN1CCCCC1
inactive: [3] 63.9%
active: [1] -80.9% | [2] -72.6% | [4] -1.68% | [5] -85.6% | [6] -66.3% | [7] -80.4% | [10] -78% | [9] -69%

CN1C(=O)C(=Cc2cn(CCCCCCn3c4ccccc4c(=O)c4ccccc43)c3ccccc23)C(=O)N(C)C1=O
inactive: [1] 92.1% | [2] 96.1% | [3] 91.4% | [4] 104% | [5] 99.2% | [6] 89.8% | [7] 94.3% | [10] 93% | [9] 98%

CC(C)(C)C(=O)OCOP(=O)(OCOC(=O)C(C)(C)C)C1CCCN(O)C1=O (configuration not stated)
active: [1] 7.4% | [2] 2.01% | [4] 2.57% | [5] 2.06% | [7] -13.5% | [9] -23.8%
inactive: [3] 47.6% | [6] 24.2% | [10] 17.6%

CCn1cnc2c(Nc3cccc(Cl)c3)nc(N[C@@H]3CCCC[C@@H]3N)nc21
inactive: [8] 10.2% | [9] 22.8%
active: [1] 6.27% | [2] -4.11% | [3] -5.9% | [4] 7.42% | [5] 6.89% | [6] 4.71% | [7] -26.5%

COc1cccc(/C=C/[N+](=O)[O-])c1
inactive: [3] 68.1% | [4] 71.8% | [5] 54.4% | [6] 63.6% | [7] 80.6% | [8] 92.6% | [9] 50.2%
active: [1] -9.58% | [2] -48.6%

COc1ccc2c(c1)c(-c1nc(-c3c[nH]c4ncccc34)cs1)cn2CCN1CCOCC1
inactive: [1] 31.4% | [2] 45.8% | [3] 49.7% | [4] 67% | [5] 45.6% | [6] 34.1% | [7] 25.4% | [10] 45.4% | [9] 68.4%

O=C(Nc1ccc([N+](=O)[O-])cc1)C(Cl)(Cl)Cl
inactive: [1] 80.8% | [2] 101% | [3] 96.6% | [4] 94.7% | [5] 93.9% | [6] 95.1% | [7] 99.4% | [8] 84.9% | [9] 103%

COc1ccc2c(c1)c(-c1nc(-c3cn(C)c4ncccc34)cs1)cn2CCN1CCOCC1
inactive: [1] 20.9% | [2] 25.9% | [3] 63.3% | [4] 33.1% | [5] 28.2% | [6] 17.6% | [7] 30.7% | [10] 32.5% | [9] 56.1%

COc1cccc2c1c(C(=O)c1ccco1)cn2Cc1ccc(F)cc1
inactive: [1] 103% | [2] 118% | [3] 121% | [4] 119% | [5] 112% | [6] 105% | [7] 96.3% | [8] 78.3% | [9] 123%

c1cnc2[nH]cc(-c3csc(-c4cn(CCCCN5CCCCC5)c5ccccc45)n3)c2c1
inactive: [1] 51% | [2] 34.4% | [3] 70.3% | [4] 90.4% | [5] 86.3% | [6] 63.1% | [7] 70.4% | [10] 84.2% | [9] 83%

Nc1cc2nc3ccccc3nc2cc1N
inactive: [1] 88.5% | [2] 105% | [3] 85.5% | [4] 85.6% | [5] 77.2% | [6] 79.3% | [7] 87% | [10] 80.8% | [9] 129%

O=C1C2C(C(=O)[N]1[Hg][c]1cccs1)C1(Cl)C(Cl)=C(Cl)C2(Cl)C1(Cl)Cl (configuration not stated)
inactive: [3] 59.5% | [4] 51.5% | [6] 33.4% | [7] 24%
active: [1] -76.8% | [2] 8.75% | [5] -67.6% | [10] -90.7% | [9] -76.9%
